Test results: PubChem BioAssay (NCI)
Compounds without any hit were thinned out: in the full panel of roughly 83,000, 20% have a hit.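 Interpretation: 100, growth as untreated; towards 0, rising growth inhibition; 0, no net growth; 0 to -100, cell death. Compounds scoring below 10 were considered active.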 Values without a mark were called inactive. Active and inactive are the calls of the source.

What was measured:
Assay in all cases: NCI-60 one-dose screen, 48 h (100 = growth as untreated, 0 = no growth, -100 = all killed)
Conditions in all cases: 10 µM unless noted
[1] = tested on: NCI-H23 lung
[2] = tested on: NCI-H226 lung
[3] = tested on: NCI-H322M lung
[4] = tested on: HOP-62 NSCLC
[5] = tested on: NCI-H460 lung
[6] = tested on: HOP-92 NSCLC
[7] = tested on: NCI-H522 lung
[8] = tested on: 786-0 renal
[9] = tested on: COLO 205 colon
[10] = tested on: A549/ATCC NSCLC

## COc1cccc(CC(C)=C(c2ccc(OCCN3CCCCC3)cc2)c2ccc(OCCN3CCCCC3)cc2)c1
[1]
  growth: 58%
[2]
  growth: 79.8%
[3]
  growth: 0.584% (active)
[4]
  growth: 31.1%
[5]
  growth: -73.3% (active)
[6]
  growth: -4.48% (active)
[7]
  growth: -75% (active)
[8]
  growth: -83.7% (active)
[9]
  growth: -81.2% (active)

## COc1cc(-c2nn(-c3cccc(NC(=O)c4cccc(C(F)(F)F)c4)c3)cc2-c2ccncc2)ccc1Cl
[1]
  growth: 24.7%
[2]
  growth: 36.2%
[3]
  growth: 58.1%
[4]
  growth: 22.9%
[5]
  growth: 4.83% (active)
[7]
  growth: -42.3% (active)
[10]
  growth: 7.4% (active)
[8]
  growth: 29.8%

## Cc1ccc2[nH]c(=O)c3c(c2c1)Oc1ncn2nc(-c4ccco4)nc2c1C3c1ccc(Cl)cc1 (stereo not given)
[1]
  growth: 93.3%
[2]
  growth: 92.4%
[3]
  growth: 96.1%
[4]
  growth: 92.1%
[5]
  growth: 99.9%
[6]
  growth: 78.5%
[7]
  growth: 89.5%
[10]
  growth: 96.7%
[9]
  growth: 109%

## Cc1ccc(C(=O)NCCCNc2nccc(-n3ccc4cccnc43)n2)cc1
[1]
  growth: 102%
[2]
  growth: 93.4%
[3]
  growth: 91.6%
[4]
  growth: 104%
[5]
  growth: 109%
[6]
  growth: 96.4%
[7]
  growth: 88%
[8]
  growth: 93.7%
[9]
  growth: 103%

## COc1ccc(C(=O)N2NC(=O)/C(=C/c3ccc(F)cc3)N=C2c2ccccc2)cc1
[1]
  growth: 92.2%
[2]
  growth: 96.5%
[3]
  growth: 92%
[4]
  growth: 99.3%
[5]
  growth: 104%
[6]
  growth: 93.7%
[7]
  growth: 93.3%
[8]
  growth: 78.9%
[9]
  growth: 119%

## COc1cc(/C=C/C(=O)c2c(C)nc3ccccc3c2C)ccc1OCCCCOc1cc2c(cc1OC)C(=O)N1CCC[C@H]1C=N2
[1]
  growth: -34.9% (active)
[2]
  growth: -80.9% (active)
[3]
  growth: -62.7% (active)
[4]
  growth: -49% (active)
[5]
  growth: -93.3% (active)
[6]
  growth: -49.1% (active)
[7]
  growth: -32.2% (active)
[8]
  growth: -88.1% (active)
[9]
  growth: -100% (active)

## COc1ccc(-n2c(=O)sc3c(Cl)nc(C)nc32)c(OC)c1
[1]
  growth: 79.8%
[2]
  growth: 99.4%
[3]
  growth: 96.5%
[4]
  growth: 86.1%
[5]
  growth: 57.4%
[6]
  growth: 76.9%
[7]
  growth: 78.5%
[8]
  growth: 99.2%
[9]
  growth: 99.4%

## O=C(c1ccccc1)C1OC1c1ccc([N+](=O)[O-])cc1 (stereo not given)
[1]
  growth: 48.1%
[2]
  growth: 67.7%
[3]
  growth: 106%
[4]
  growth: 86.4%
[5]
  growth: 84%
[6]
  growth: 61.5%
[7]
  growth: 31.4%
[8]
  growth: 83.3%
[9]
  growth: 112%

## COc1cc(-c2nn(-c3cccc(NC(=O)Nc4cc(C(F)(F)F)cc(C(F)(F)F)c4)c3)cc2-c2ccncc2)ccc1Cl
[1]
  growth: -3.3% (active)
[2]
  growth: 8.68% (active)
[3]
  growth: 26.1%
[4]
  growth: -77.6% (active)
[5]
  growth: -49.7% (active)
[6]
  growth: -50.2% (active)
[7]
  growth: -34.4% (active)
[8]
  growth: -71.1% (active)
[9]
  growth: -98.7% (active)

## O=C1C(Cl)=C(Nc2ccccn2)C(=O)c2ccccc21
[1]
  growth: 40.5%
[2]
  growth: 94.1%
[3]
  growth: 115%
[4]
  growth: 46.9%
[5]
  growth: 62.6%
[6]
  growth: 102%
[7]
  growth: 58.3%
[8]
  growth: 111%
[9]
  growth: 97.6%

## CCN(CC)CCC(CNc1ccnc2cc(Cl)ccc12)c1ccc(Cl)cc1 (stereo not given)
[1]
  growth: 48.6%
[2]
  growth: 14.4%
[3]
  growth: 34.6%
[4]
  growth: 6.58% (active)
[5]
  growth: -12.4% (active)
[6]
  growth: -39.9% (active)
[7]
  growth: -59.1% (active)
[8]
  growth: -59.1% (active)
[9]
  growth: -97.7% (active)

## O=C(C1=Cc2cc3ccccc3n2Cc2cnnn21)c1ccccc1
[1]
  growth: 73.6%
[2]
  growth: 78.1%
[3]
  growth: 80.6%
[4]
  growth: 39.2%
[5]
  growth: 30.9%
[6]
  growth: 55.1%
[7]
  growth: 9.68% (active)
[8]
  growth: 69.1%
[9]
  growth: 58.8%

## CCCCCCCCCCCCNC(=O)[C@H]1CSC(c2cc3ccccc3s2)N1 (stereo not given in full)
[1]
  growth: -7.5% (active)
[2]
  growth: 22.8%
[3]
  growth: 16.6%
[4]
  growth: -96.3% (active)
[5]
  growth: -54.8% (active)
[6]
  growth: 62.5%
[7]
  growth: 16%
[8]
  growth: 11.7%
[9]
  growth: 95.6%

## Cc1ccc(Cc2c(C=O)nc(N)[nH]c2=O)c2ccccc12
[1]
  growth: 97.7%
[2]
  growth: 98.6%
[3]
  growth: 119%
[4]
  growth: 96.2%
[5]
  growth: 109%
[6]
  growth: 91.9%
[7]
  growth: 118%
[8]
  growth: 89.8%
[9]
  growth: 95.5%

## O=C1NC(=C(Cl)Cl)/C(=N/S(=O)(=O)N2CCC(C3(C(F)(F)F)N=N3)CC2)N1
[1]
  growth: 45.3%
[2]
  growth: 106%
[3]
  growth: 95.8%
[4]
  growth: 104%
[5]
  growth: 100%
[6]
  growth: 87%
[7]
  growth: -58% (active)
[8]
  growth: 103%
[9]
  growth: 26%

## Nc1nnc(-c2ccc3ccccc3c2O)o1
[1]
  growth: 85.3%
[2]
  growth: 94.8%
[3]
  growth: 88%
[4]
  growth: 89.8%
[5]
  growth: 92.6%
[6]
  growth: 83%
[7]
  growth: 85.1%
[8]
  growth: 104%
[9]
  growth: 99.5%

## O=S(=O)(NCCNc1nccc(-c2c(-c3ccc(F)cc3)nc3sccn23)n1)c1ccc(F)cc1
[1]
  growth: 78.7%
[2]
  growth: 72.8%
[3]
  growth: 77.4%
[4]
  growth: 84.4%
[5]
  growth: 48.6%
[6]
  growth: 82.7%
[7]
  growth: 89.6%
[8]
  growth: 73.7%
[9]
  growth: 58.8%

## COc1cc2c(=O)n(C3CCCCCC3)c3c4cc[nH]c4ncc3c2cc1OC
[1]
  growth: 77.1%
[2]
  growth: 43.9%
[3]
  growth: 89.2%
[4]
  growth: 59%
[5]
  growth: 72.4%
[6]
  growth: 59.1%
[7]
  growth: 65.4%
[8]
  growth: 90.2%
[9]
  growth: 79.9%

## COc1ccc(-c2ccc(C)n2-c2ccc(-c3nc4cc(Cl)ccc4s3)cc2)cc1
[1]
  growth: 83.4%
[2]
  growth: 78.7%
[3]
  growth: 103%
[4]
  growth: 102%
[5]
  growth: 99.7%
[6]
  growth: 133%
[7]
  growth: 98.8%
[8]
  growth: 106%
[9]
  growth: 95.9%

## O=C1C2(c3ccccc3)C(c3ccccc3)=C(c3ccccc3)C1(c1ccccc1)C1CC=CC12 (stereo not given)
[1]
  growth: 75.9%
[2]
  growth: 74%
[3]
  growth: 84.7%
[4]
  growth: 102%
[5]
  growth: 84.4%
[6]
  growth: 1.51% (active)
[7]
  growth: 71.3%
[8]
  growth: 85.9%
[9]
  growth: 112%

## N#Cc1c(Nc2ccccc2)nc2n(c1=O)-c1ccccc1Sc1ccccc1-2
[1]
  growth: 88.5%
[2]
  growth: 84.4%
[3]
  growth: 90.7%
[4]
  growth: 98.8%
[5]
  growth: 90.7%
[6]
  growth: 58.7%
[7]
  growth: 75.2%
[8]
  growth: 90.2%
[9]
  growth: 84.1%

## COc1ccc(C(=O)c2cc(OC)c(OC)c(OC)c2OC)cc1O
[1]
  growth: 44.2%
[2]
  growth: 86.8%
[3]
  growth: 55.4%
[4]
  growth: 42%
[5]
  growth: 13.7%
[6]
  growth: 60.4%
[7]
  growth: -0.0983% (active)
[8]
  growth: 51%
[9]
  growth: 86%

## Fc1ccc(Nc2nc(NCCNc3ccnc4cc(Cl)ccc34)nc(N3CCOCC3)n2)cc1
[1]
  growth: 93%
[2]
  growth: 94.8%
[3]
  growth: 73.7%
[4]
  growth: 85%
[5]
  growth: 34.9%
[6]
  growth: -5.61% (active)
[7]
  growth: 48.1%
[8]
  growth: 53.6%
[9]
  growth: -85.7% (active)

## COc1ccc(Nc2nn3c(C)cc(C)nc3c2C(=O)Nc2ccc(C)cc2)c(OC)c1
[1]
  growth: 92.7%
[2]
  growth: 101%
[3]
  growth: 92.8%
[4]
  growth: 85.8%
[5]
  growth: 101%
[6]
  growth: 87.1%
[7]
  growth: 88.6%
[8]
  growth: 90.9%
[9]
  growth: 98.7%

## CC[N+](CC)=c1cc2oc3cc(N(C)C)ccc3nc-2cc1C
[1]
  growth: 8.14% (active)
[2]
  growth: 79%
[3]
  growth: -28.4% (active)
[4]
  growth: 18.3%
[5]
  growth: 36.4%
[6]
  growth: 63.9%
[7]
  growth: -43.8% (active)
[8]
  growth: 70.4%
[9]
  growth: -9.82% (active)

## O=C1CS/C(=N\Nc2cc(=O)[nH]c3ccccc23)N1c1ccccc1
[1]
  growth: 96.4%
[2]
  growth: 95.6%
[3]
  growth: 99.3%
[4]
  growth: 86.6%
[5]
  growth: 100%
[6]
  growth: 65.1%
[7]
  growth: 76.2%
[10]
  growth: 97.2%
[9]
  growth: 105%

## O=C1Nc2ccc3c(c2/C1=C\c1cc2c(cc1Br)OCO2)OCO3
[1]
  growth: 19.5%
[2]
  growth: 13.4%
[3]
  growth: 1.4% (active)
[4]
  growth: -21.3% (active)
[5]
  growth: -31.2% (active)
[7]
  growth: 16.4%
[10]
  growth: 27.9%
[8]
  growth: 10.7%
[9]
  growth: -37.1% (active)

## O=c1ccn(C2CC(O)C(O)C(CO)O2)c(=O)[nH]1 (stereo not given)
[1]
  growth: 110%
[2]
  growth: 142%
[3]
  growth: 131%
[4]
  growth: 107%
[5]
  growth: 124%
[7]
  growth: 148%
[10]
  growth: 118%
[8]
  growth: 109%
[9]
  growth: 113%

## Cc1ccc2ccccc2c1C[n+]1ccccc1
[1]
  growth: 86.5%
[2]
  growth: 99.3%
[3]
  growth: 109%
[4]
  growth: 84.8%
[5]
  growth: 114%
[7]
  growth: 100%
[10]
  growth: 99.1%
[8]
  growth: 102%
[9]
  growth: 112%
